These results are taken from PubChem BioAssay.

In general, viability refers to a read-out of living cells in per cent, often relative to untreated cells.

A short description of assay [1]: P. berghei load reduction in hepatocytes – cell-based, HepG2, luciferase luminescence, HepG2 viability, primary screen (AID 624349; in the data active = parasite load remaining mostly below about 12%, no sharp cut-off; inactive = mostly above about 10%;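 also: 100% = mean of DMSO negative control wells on the same plate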). The settings on record: P. berghei liver stage in HepG2, luciferase luminescence, concentration not given here; parasite load remaining: stronger effect = lower value; viability: measured here: HepG2 viability without parasites.
A short description of assay [2]: Wnt pathway potentiators raising nuclear beta-catenin – imaging, WNT3A-conditioned medium, mouse C2C12, NPC library, primary screen (AID 1117326; in the data active = nuclear beta-catenin stimulation mostly above about 4.2%, no sharp cut-off; inactive = mostly below about 10%). The settings on record: stronger effect = higher value.
Assay [3] is described as follows: stimulators of insulin release from INS-1E, primary screen, cell-based, 5 mM glucose, NPC library (AID 1117329;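 active = compound raises insulin release from rat beta cells at 5 mM glucose, no numeric limit stated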). The settings on record: rat INS-1E insulin secretion, at 10 µM, stronger effect = higher value.
Assay [4] in a line: growth inhibition of GSK3B-pretreated HCT116 cells – cell-based, CellTiter-Glo, 0.2 to 20 µM (AID 1117336;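 active = compounds lowering colon cancer cell viability after pretreatment blocking the GSK3B kinase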). The settings on record: HCT116 viability after GSK3B inhibitor, at 20 µM, stronger effect = higher value. On the technique in general: In ATP-based viability assays light output follows the ATP content of the culture.
Assay [5] can be described thus: inhibition of endothelial tube formation, primary screen, imaging, VEGF stimulated, CD31 staining, tube area, NPC library (AID 1117340;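 active = compound that reduces growth-factor-driven endothelial tube area in a mixed cell culture, no cutoff stated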). The settings on record: VEGF-stimulated ADSC/ECFC co-culture, at 10 µM, stronger effect = higher value.
Assay [6] is described as follows: GLP1 release stimulators, primary, NCI-H716, NPC library (AID 1117341;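 active = compound raises GLP1 secretion from the human gut endocrine cells, with no numeric limit stated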). The settings on record: NCI-H716 cells, at 10 µM, stronger effect = higher value.
Assay [7] is described as follows: HCT116 colon cancer cell growth inhibition, primary screen, CellTiter-Glo luminescence, NPC library (AID 1117342;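 active = compounds that lower survival of HCT116 colon cancer cells in the luminescence readout, no numeric limit stated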). The settings on record: at 20 µM (top of the series).
Assay [8] in a line: reduced SW480 viability measured with CellTiter-Glo, NPC library, primary (AID 1117343;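 active = compounds that lower viability of the colon cancer cells in the luminescence readout, with no numeric limit stated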). The settings on record: CellTiter-Glo luminescence; at 20 µM (top of the series).
The nature of assay [9]: NPC library primary testing for decreased DLD-1 cell viability via CellTiter-Glo (AID 1117346;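 active = compounds that lower survival of DLD-1 colon cancer cells in the luminescence readout, no cutoff given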). The note with it: DLD-1 viability, CellTiter-Glo luminescence; at 20 µM (top of the series).
The nature of assay [10]: viability loss with induced miR-34 in A549 – imaging, A549 dox-inducible miR-34, nuclei and caspase counts, primary screen (AID 1347080;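 active = compounds whose cell count with miR-34 switched on is under 0.7 times the count with it off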). The settings on record: A549 miR-34 inducible, Hoechst nuclei count, 48 h.
Assay [11] can be described thus: MELAS cybrid and Rieske KO viability enhancers – cell-based, MELAS cybrids, Rieske KO mouse fibroblasts, CellTiter-Glo, primary screen (AID 1508586;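 active = mean z-score across replicates of 1.96 or higher in either the MELAS or the Rieske mutant cell line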;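 also: z relative to plate mean and SD of compound and empty wells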). The note with it: low glucose.
The nature of assay [12]: galactose survival enhancers in mitochondrial complex I cybrids – cell-based, galactose medium, ATP luminescence, primary screen (AID 1645843).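 Also: positive z means more ATP and so rescue of galactose-driven cybrid death.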 The settings on record: complex I mutant cybrid cells, 72 h, stronger effect = higher value.
Assay [13] in a line: EMT-state selective cytotoxicity in co-culture – imaging, PC-3E GFP, TEM4-18 mCherry, primary screen (AID 1345086;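 active = compounds killing one labelled cell type while sparing the other, by normalised counts and ratio limits, not self-fluorescent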;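 as to all read-outs here: cells exposed to compound for 72 h before imaging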;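 as to red/green cell ratio (normalised): normalised mesenchymal count divided by normalised epithelial count so high means epithelial killing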). The note with it: PC-3E GFP / TEM4-18 mCherry co-culture, imaging cell counts, at 1 µM; for red/green cell ratio (normalised): actives lie on both sides.
The subject of assay [14] is Aerobactin synthetase IucA (Klebsiella pneumoniae hvKP1). Description: IucA enzyme inhibition, primary screen, biochemical, Spectrum library (AID 1346200; call rule not given here;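 also: 100% = wells without compound and 0% = wells lacking enzyme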). The note with it: malachite green pyrophosphate, A620, at 8 µM, stronger effect = lower value.
Assay [15] addresses NAD(+) hydrolase SARM1 (Homo sapiens) (UniProt Q6SZW1). Description: blocking NAD cleavage by SARM1 SAM-TIR – cell lysate, NAD-Glo luminescence (AID 1508614;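 active = compound whose remaining NAD level is above about 45 nM, limit read from the data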;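 also: higher remaining NAD means stronger inhibition of SARM1 NADase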). The note with it: SAM-TIR HEK293T lysate NADase, at 1 µM, stronger effect = higher value.
For assay [16], the target named is Mitogen-activated protein kinase 7 (Homo sapiens) (UniProt Q13164). As to the kind of experiment: Gal4-ERK5 driven luciferase induction – cell-based, HTS, primary screen (AID 1508626;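 active = luciferase signal above three times the same-plate solvent-only control wells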;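 also: luciferase driven by Gal4-ERK5 fusion binding five Gal4 sites before minimal TATA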). The note with it: HeLa Gal4-ERK5 transactivation, 18 h, at 5 µM, stronger effect = higher value.
Where [17] appears, read: measured here: relative caspase fold change +Dox/-Dox.
[18] abbreviates: measured here: total cells with miR-34 induction, stronger effect = lower value.
Where [19] appears, read: measured here: total cells without miR-34 induction.
The mark [20] stands for this setting: MELAS cybrid survival, CellTiter-Glo 48 h, stronger effect = higher value.
[21] abbreviates: Rieske KO mouse fibroblast survival, CellTiter-Glo 72 h.
The mark [22] stands for this setting: measured here: epithelial PC-3E GFP cell survival.
Setting [23] is: measured here: mesenchymal TEM4-18 mCherry cell survival.

“And” between values parts separate entries of the source, which are not always exact repeats. Identical values can stand only once. The source made the active and inactive calls.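 The calls were made as follows, unless noted: active = z-score of at least 1.8 in each of two replicates, scored against plate mean and spread of sample wells; inactive = the rest.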

NAD(+) hydrolase SARM1 (Homo sapiens), sequence (Q6SZW1 whole entry, looked up, the tested form may be a part): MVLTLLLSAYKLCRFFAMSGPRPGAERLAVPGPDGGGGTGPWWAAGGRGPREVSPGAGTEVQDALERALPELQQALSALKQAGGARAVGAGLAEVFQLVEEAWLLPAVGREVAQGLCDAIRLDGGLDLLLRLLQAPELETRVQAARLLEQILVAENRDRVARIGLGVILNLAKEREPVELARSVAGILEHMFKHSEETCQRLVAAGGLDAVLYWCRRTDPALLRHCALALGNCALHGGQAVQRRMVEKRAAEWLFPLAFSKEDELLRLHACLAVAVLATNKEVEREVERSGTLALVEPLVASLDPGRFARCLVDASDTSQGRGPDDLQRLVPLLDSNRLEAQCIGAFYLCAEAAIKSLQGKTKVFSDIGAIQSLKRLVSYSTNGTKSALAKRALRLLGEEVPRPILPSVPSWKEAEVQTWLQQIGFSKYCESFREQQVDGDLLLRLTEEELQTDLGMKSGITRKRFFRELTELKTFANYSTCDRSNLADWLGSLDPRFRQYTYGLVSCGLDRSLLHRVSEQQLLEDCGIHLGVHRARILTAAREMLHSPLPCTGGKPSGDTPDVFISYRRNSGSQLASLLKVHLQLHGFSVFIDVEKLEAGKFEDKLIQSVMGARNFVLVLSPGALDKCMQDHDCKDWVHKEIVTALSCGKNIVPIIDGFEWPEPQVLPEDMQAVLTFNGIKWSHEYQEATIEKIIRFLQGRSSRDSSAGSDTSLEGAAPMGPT
Mitogen-activated protein kinase 7 (Homo sapiens), sequence (Q13164 whole entry, looked up, the tested form may be a part): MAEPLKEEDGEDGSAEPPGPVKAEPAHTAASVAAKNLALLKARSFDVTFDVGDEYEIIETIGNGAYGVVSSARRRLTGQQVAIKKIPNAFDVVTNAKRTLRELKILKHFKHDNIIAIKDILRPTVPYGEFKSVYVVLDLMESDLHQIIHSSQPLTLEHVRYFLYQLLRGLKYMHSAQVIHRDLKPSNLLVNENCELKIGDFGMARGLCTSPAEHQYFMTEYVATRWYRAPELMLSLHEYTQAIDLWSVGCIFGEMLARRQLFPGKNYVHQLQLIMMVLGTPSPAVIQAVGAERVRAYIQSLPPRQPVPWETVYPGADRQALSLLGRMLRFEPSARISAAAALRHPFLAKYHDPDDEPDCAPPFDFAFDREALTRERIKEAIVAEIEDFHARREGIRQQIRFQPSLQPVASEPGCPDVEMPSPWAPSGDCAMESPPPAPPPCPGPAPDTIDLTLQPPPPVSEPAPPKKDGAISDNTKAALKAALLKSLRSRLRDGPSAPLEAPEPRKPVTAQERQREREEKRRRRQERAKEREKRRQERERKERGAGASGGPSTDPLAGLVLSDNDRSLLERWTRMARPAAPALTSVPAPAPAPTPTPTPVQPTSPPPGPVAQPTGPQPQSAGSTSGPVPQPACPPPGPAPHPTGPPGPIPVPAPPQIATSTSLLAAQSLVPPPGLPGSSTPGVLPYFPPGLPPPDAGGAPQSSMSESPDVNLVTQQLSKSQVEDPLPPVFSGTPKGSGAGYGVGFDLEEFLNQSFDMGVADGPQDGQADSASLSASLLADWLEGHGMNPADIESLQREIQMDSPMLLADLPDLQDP

Regarding `CN[C@@H]1C[C@@H](c2ccc(Cl)c(Cl)c2)c2ccccc21`, the parasite load remaining in assay [1] is 4.35% (inactive). Also, the viability in assay [1] is 29.3%. Also, the nuclear beta-catenin stimulation was 63.1% (active) in assay [2] (at 10 µM) and 1.4% in assay [2] (stimulation, at 2 µM). Further, in assay [3], the insulin secretion stimulation is 6.2% (inactive). Also, in assay [4], the viability decrease is 99.9% (active). In addition, the tube area decrease in assay [5] is 108% (active). In addition, the GLP1 secretion stimulation in assay [6] is -0.3% (inactive). In addition, in assay [7], the inhibition of viability is 100% (active). Moreover, the viability decrease (inhibition) is 103% (active) in assay [8] and 102% (active) in assay [9]. Besides, the fold change in [10] (stronger effect = lower value) is 0.889 (inactive) and 0.782 (inactive); in assay [10] (setting [17]), 0.588 and 1.76. Besides, the cell count is 306 and 538 in assay [10] (setting [18]); 344 and 689 in [10] (setting [19]). Further, the z-score in [11] (setting [20]) was -1.52 (inactive); in assay [11] (setting [21]), -1.03; in assay [12], -1.29 (inactive) and -0.78 (inactive).
Take `CN(C)C(=O)Oc1cc(OC(=O)N(C)C)cc(C(O)CNC(C)(C)C)c1` (centres undefined): the parasite load remaining in [1] is 140% (inactive) and 77.2% (inactive) and 45.2% (inactive). The viability in assay [1] is 97.8% and 75.7% and 103%. Further, the nuclear beta-catenin stimulation in assay [2] (at 10 µM) was 0.1% (inactive); in [2] (stimulation, at 2 µM) it was 4.2%. In addition, the insulin secretion stimulation in assay [3] was 0.9% (inactive). Besides, the viability decrease in assay [4] is -5.7% (inactive). For the same molecule, the tube area decrease in [5] was -4% (inactive). Moreover, the GLP1 secretion stimulation in assay [6] was 12.7% (inactive). The inhibition of viability in [7] is -0.23% (inactive). In addition, the viability decrease (inhibition) is -17% (inactive) in [8] and -13% (inactive) in assay [9]. Moreover, in assay [13], the red/green cell ratio (normalised) is 0.71 (inactive). In addition, the figures for the normalised cell number in assay [13] (setting [22]) and in [13] (setting [23]) were 1.3 and 0.92, respectively. Besides, the activity remaining in assay [14] was 118% (inactive). Further, the fold change in assay [10] (stronger effect = lower value) is 0.804 (inactive) and 0.911 (inactive) and 0.913 (inactive); in assay [10] (setting [17]), 1.26 and 0.519 and 1.12. In addition, the cell count was 8290 and 8600 and 10000 in assay [10] (setting [18]); 10300 and 9440 and 11000 in [10] (setting [19]). Besides, the z-score in assay [11] (setting [20]) was -0.119 (inactive) and 0.142 (inactive) and -0.358 (inactive); in assay [11] (setting [21]) it was -0.285 and -0.41 and -0.25; in [12], 0.805 (inactive). The remaining NAD in assay [15] is 10 nM (inactive). Also, in assay [16], the luciferase signal is 80 AU (inactive).
As for `CC[C@@H](CO)NC(=O)[C@@H]1C=C2c3cccc4c3c(cn4C)C[C@H]2N(C)C1`, the nuclear beta-catenin stimulation in assay [2] (at 10 µM) was 3.3% (inactive); in assay [2] (stimulation, at 2 µM), 1.1%. Also, the insulin secretion stimulation in assay [3] was 2.6% (inactive). Besides, in assay [4], the viability decrease was 1% (inactive). In addition, the tube area decrease in [5] is -1.8% (inactive). Also, the GLP1 secretion stimulation in assay [6] was 0.1% (inactive). Besides, in [7], the inhibition of viability was 9.4% (inactive). Further, the viability decrease (inhibition) is 16% (inactive) in [8] and 5.6% (inactive) in [9]. The red/green cell ratio (normalised) in [13] is 0.99 (inactive). The figures for the normalised cell number in assay [13] (setting [22]) and in assay [13] (setting [23]) were 0.96 and 0.95, respectively. In addition, the z-score was -0.563 (inactive) in assay [11] (setting [20]); -1.27 in assay [11] (setting [21]); 0.19 (inactive) and -0.69 (inactive) and -0.15 (inactive) in assay [12]. Moreover, the remaining NAD in [15] is 10 nM (inactive).
Regarding `CCN(CC)CCOC(=O)C(O)(c1ccccc1)c1ccccc1`, the parasite load remaining in [1] was 103% (inactive). In addition, the viability in assay [1] worked out at 95.8%. The nuclear beta-catenin stimulation in [2] (at 10 µM) is -0.3% (inactive); in assay [2] (stimulation, at 2 µM), -1.2%. Also, the insulin secretion stimulation in assay [3] was 4% (inactive). Besides, the viability decrease in [4] is -5.8% (inactive). Besides, in [5], the tube area decrease is -5.7% (inactive). Besides, in assay [6], the GLP1 secretion stimulation is 1% (inactive). In addition, in [7], the inhibition of viability was 1.8% (inactive). For the same molecule, the viability decrease (inhibition) in [8] was -15.1% (inactive); in [9] it was 2.6% (inactive). Further, the fold change in [10] (stronger effect = lower value) is 1.01 (inactive); in [10] (setting [17]), 1.6. Moreover, the cell count in [10] (setting [18]) came to 10200; in [10] (setting [19]), 10100. In addition, in [12], the z-score is 0.79 (inactive).
